Source: PubChem BioAssay AID1233 (SRMLSC, 2008)
Entries with a potency or affinity are not part of this list. Activity calls are given as the source filed them.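 How the source made its calls: active means a dose-response curve fit returns a half-maximal inhibitory concentration, extrapolated values included; inactive means the fit returns no such concentration.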

target: HMG-CoA reductase [Enterococcus faecalis] (UniProt Q9FD70); assay: class II HMG-CoA reductase inhibition potency – biochemical, Enterococcus faecalis, confirmation (AID 1233); details: purified E. faecalis HMGR, NADPH absorbance 340 nm kinetics; series mostly up to 100 µM

outcome, inactive:
O=C(Cn1ncc2ccccc21)N1CCN(c2cccc(C(F)(F)F)c2)CC1
CC(C)[C@H](NC(N)=O)C(=O)Nc1cccc(S(=O)(=O)N2CCOCC2)c1
NCCc1nnc(SCc2ccc(F)cc2)o1
O=C(COC(=O)c1cc(S(=O)(=O)N2CCCCC2)ccc1N1CCOCC1)NC1CCS(=O)(=O)C1 (stereo not drawn)
Cc1ccc(-c2nc3cccnc3s2)cc1NS(=O)(=O)c1ccc2c(c1)CCCC2
Cc1ccc(-c2noc(CSc3nnc(Cc4ccccc4)n3-c3ccc(Cl)cc3)n2)cc1
CCCc1nc(NCc2ccccn2)c2nnn(Cc3ccccc3F)c2n1
COC(=O)CNC(=O)CSc1nnc2cc(C)c3ccccc3n12
CC(C)(C)C1(O)CC(C(F)(F)F)=NN1C(=O)CCCc1ccccc1 (stereo not drawn)
COc1ccc(N2C(=O)CS/C2=C\[N+](=O)[O-])cc1
Cc1cnc(NC(=O)CSc2nnc(-c3ccc(Cl)cc3Cl)n2N)s1
S=C1NCCc2ccc(Cl)cc2C1c1ccccc1 (stereo not drawn)
Cc1cccc(/C=N/NC(=O)c2cc(-c3cccnc3)nc3c2c(C)nn3-c2ccccc2)c1
O=C1OC(c2cccs2)=N/C1=C/c1ccc(-c2cccc(C(=O)O)c2)o1
O=c1c(OC2OC(CO)C(O)C(O)C2O)c(-c2ccc(O)c(O)c2)oc2cc(O)cc(O)c12 (stereo not drawn)
COc1cc(OC)c(OC)cc1/C=N/NC(=S)NCCN1CCOCC1
COc1ccc(N(C(C)C(=O)N/N=C/c2ccc(OC(C)C)cc2)S(C)(=O)=O)cc1 (stereo not drawn)
CCCNC(=O)c1cc2c(C(F)(F)F)nn(C)c2s1
COc1ccc(C(=O)/C=C/c2ccc(N3CCCCC3)c([N+](=O)[O-])c2)c(OC)c1
O=C(N/N=C/c1cc(Br)cc(Br)c1O)c1cccc(N2CCCC2=O)c1
CC1CN(Cc2cnc(Cl)s2)CC(C)O1 (stereo not drawn)
CC(=O)Nc1cccc(NC(=O)CSc2ccc(-c3cccnc3)nn2)c1
Cc1ccc(-c2cc(C(=O)NCc3ccc4c(c3)OCO4)[nH]n2)c(O)c1C
OC(COc1ccc(Cl)cc1)CN1CCCCC1 (stereo not drawn)
CN(C(=O)c1cc2ccccc2oc1=O)C1(C)CCS(=O)(=O)C1 (stereo not drawn)
COc1ccc(-c2nn(-c3ccccc3)cc2/C=N/Nc2cccc(C(=O)O)c2)cc1
CCOC(=O)c1ccc(N(C(=O)c2cnccn2)C(C(=O)NC2CCCCC2)c2cn(C)nc2C)cc1 (stereo not drawn)
CCOC(=O)NC(=O)CN1C(=O)NC(C)(c2ccccc2)C1=O (stereo not drawn)
CN(CCOC(=O)c1cccc(Br)c1)C(C)(C)C
COC(=O)C1C(c2ccc(N(C)C)cc2)C(C(=O)OC)S(=O)(=O)CS1(=O)=O (stereo not drawn)
CCOC(=O)C(NC(C)=O)(Nc1ccc(S(=O)(=O)Nc2cc(C)nc(C)n2)cc1)C(F)(F)F (stereo not drawn)
CCC1Oc2ccccc2N(CC(=O)NCc2ccco2)C1=O (stereo not drawn)
Cc1cc(C)n(C2CC(=O)N(c3ccccc3)C2=O)n1 (stereo not drawn)
CCCCC(=O)Nc1nnc(C2=COCCO2)o1
COc1ccc(NC(=O)C2=C(C)NC(=O)NC2c2cccc(OC)c2OC)c(OC)c1 (stereo not drawn)
NC(=O)CSc1nnc(-c2ccc([N+](=O)[O-])cc2)o1
COc1cccc(-c2nnc3sc(-c4cccs4)nn23)c1
Brc1ccc(CSc2nnc3ccccn23)cc1
